The sample as a whole holds a higher share of hits than the screen did.
DT40 TDP1 CPT: DT40-hTDP1 cell growth loss with CPT. chicken DT40 Tdp1-/-;hTDP1 cells + 20 nM CPT, ATP luminescence, 48 h. Potency, µM (titrated, usually from 46.2 µM), inactives show top-dose activity change, negative = growth inhibition, usual class: inhibitors. 12% of 420,000 active; note: potency is the fitted concentration of half-maximal effect; nearly all actives have a fitted effect of over 55% in size
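Cell growth measured by CellTiter-Glo luminescence after a minimum 48 h, 37 C compound exposure with 20 nM CPT in Tdp1-knockout DT40 cells stably expressing hTDP1, seeded 400/well; qHTS titration format.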
HT1080NT lethal: kills 2HG-producing HT-1080-NT fibrosarcoma cells; HT-1080-NT fibrosarcoma viability, CellTiter-Glo ATP luminescence, 48 h; Potency, µM (titrated, usually from 46.1 µM), without a hit: at the highest dose activity, negative = less viability, actives largely listed as cytotoxic; 1.6% of 360,000 active;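 note: NT is the 2HG producing partner of a matched IDH1 knockdown line; potency is the fitted concentration of half-maximal effect; 0% = DMSO-treated cells and -100% = media-only wells without cells; nearly all actives have a fitted effect of over 55% in size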
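HT-1080-NT fibrosarcoma cells (2HG-overproducing), 750 cells/well in RPMI with 5% FBS, dosed after 2 h and incubated 48 h at 37C. CellTiter-Glo luminescence normalized to DMSO and no-cell wells; concentration-response curves fitted and classed.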
ALOX12 inh: ALOX12 (human) lipoxygenase inhibition | purified 12hLO, xylenol orange hydroperoxide absorbance | Potency, µM (series often up to 108 µM), for inactives: top-dose activity change, negative = inhibition, most hits filed as inhibitors | 1.1% of 580,000 active | AID 1671190; note: potency is the fitted concentration of half-maximal effect
Target sequence (P18054 whole entry, looked up): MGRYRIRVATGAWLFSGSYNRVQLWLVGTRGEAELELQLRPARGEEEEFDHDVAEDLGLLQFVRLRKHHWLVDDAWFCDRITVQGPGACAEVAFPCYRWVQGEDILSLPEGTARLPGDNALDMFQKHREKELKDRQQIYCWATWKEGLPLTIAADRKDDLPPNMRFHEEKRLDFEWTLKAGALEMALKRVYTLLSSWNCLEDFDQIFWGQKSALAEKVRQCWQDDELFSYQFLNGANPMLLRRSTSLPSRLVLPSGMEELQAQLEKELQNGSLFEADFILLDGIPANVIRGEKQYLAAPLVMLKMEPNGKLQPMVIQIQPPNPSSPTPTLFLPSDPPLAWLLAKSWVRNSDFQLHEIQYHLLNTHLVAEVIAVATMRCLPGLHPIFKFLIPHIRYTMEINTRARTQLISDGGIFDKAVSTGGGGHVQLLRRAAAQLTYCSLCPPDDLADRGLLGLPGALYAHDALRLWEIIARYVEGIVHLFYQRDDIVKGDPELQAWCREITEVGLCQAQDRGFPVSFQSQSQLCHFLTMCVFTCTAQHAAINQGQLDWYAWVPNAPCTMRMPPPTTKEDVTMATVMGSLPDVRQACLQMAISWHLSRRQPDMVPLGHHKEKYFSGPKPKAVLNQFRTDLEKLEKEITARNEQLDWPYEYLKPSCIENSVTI
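Purified human 12hLO (150 nM final) in 25 mM Hepes, 0.01% Triton X-100, pH 7.0 was preincubated 15 min at room temperature with compound. Then 40 uM arachidonic acid was added, 30 min. Hydroperoxide was read by Fe-XO absorbance ratio 573/405 nm.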
DT40 TDP1 no CPT: qHTS for Inhibitors of human tyrosyl-DNA phosphodiesterase 1 (TDP1): qHTS in cells in absence of CPT; DT40 Tdp1-/- hTDP1 cells, no CPT, ATP luminescence, 48 h; Potency, µM (highest dose often 46.2 µM), without a hit: at the highest dose activity change, negative = growth inhibition, actives largely listed as inhibitors; 15% of 420,000 active; AID 686978, 2013; note: potency is the fitted concentration of half-maximal effect; nearly all actives have a fitted effect of over 55% in size
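No-CPT arm: Tdp1-/-;hTDP1 DT40 cells (400/well) plus compounds, incubated ≥48 hr at 37 °C. Readout CellTiter-Glo luminescence.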
HT1080 IDH1KD tx: toxicity to HT-1080 IDH1 knockdown cells (counter line); HT-1080 IDH1 knockdown viability, ATP luminescence, 48 h; Potency, µM (doses to about 46.1 µM), inactives show at the highest dose activity, negative = toxicity, usual class: cytotoxic; 2% of 360,000 active;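 note: potency is the fitted concentration of half-maximal effect; 0% = DMSO wells and -100% = cell-free medium wells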
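Using the IDH1-knockdown HT-1080 line run in the same batch and compound series as the NT line, viability after 48 h at 37 °C was determined by CellTiter-Glo luminescence and expressed as % activity.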
IL1B secr inh: inflammasome signaling inhibition, IL-1 beta readout | AID 743279 | activity change, % at 57.5 µM | THP-1 LPS/ATP IL-1B secretion, AlphaLISA, 16 h; active compounds read low | 4.7% of 360,000 active; in the data active = activity change below about -50%; inconclusive = mostly about -30% to -49%
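THP-1 cells pretreated 1 hr with compounds (up to 57.5 uM final), then stimulated with LPS (250 ng/mL final) plus ATP (1.25 mM final); secreted IL-1B measured by AlphaLISA after 16 hr, decreased signal indicating inhibition.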
Starred values were filed as active, the others as inactive; u = inconclusive; x = no result shown; [ ] = dose if it differs, or a comment. Unless noted, calls come from the whole dose curve; as a rule, active = well fitted curve in the direction sought with a large enough effect; inconclusive = small, poorly fitted or top-dose-only effect, or another doubt; inactive = no such curve, though single readings can be large; an effect the other way counts as inactive or inconclusive. Unless noted, % is set by controls: 0 for no effect and ±100 for the full control effect.

SMILES	DT40 TDP1 CPT	HT1080NT lethal	ALOX12 inh	DT40 TDP1 no CPT	HT1080 IDH1KD tx	IL1B secr inh
CC(OCC(O)CN(C)Cc1nc2ccccc2c(=O)[nH]1)c1ccc(Cl)cc1 (stereo not drawn)	18µM*	-10%	-12%	u	u	u
c1nc(NCCN2CCOCC2)c2c3c(sc2n1)CCCCC3	-8%	1%	12%	-16%	6%	-3
Cc1ccc(S(=O)(=O)N2C[C@H]3C(=O)C[C@@H](c4ccccc4F)N(S(=O)(=O)c4ccc(C)cc4)[C@H]3C[C@H]2c2ccccc2F)cc1	8.2µM*	12%	0%	10µM*	3%	-21
OC(c1ncc(-c2ccccc2)o1)C(F)(F)F (stereo not drawn)	x	x	-25%	x	x	x
Cc1cc(C)c(S(=O)(=O)N/N=C/c2ccc([N+](=O)[O-])o2)c(C)c1	23µM*	-13%	u	u	2%	-3
O=C1C2C3c4ccccc4C(c4ccccc43)C2C(=O)N1Cc1ccco1 (stereo not drawn)	u	3%	6%	u	3%	0
COc1cc2ncnc(NCCCN3CCOCC3)c2cc1OC	6%	9%	u	4%	0%	-2
Cc1cc(NC(=O)C(C)(C)C)cc(-c2nc3cc(Cl)ccc3o2)c1O	x	x	-2%	x	x	x
CSCC[C@H](NC(=O)c1cccc([N+](=O)[O-])c1C)c1nc2ccccc2[nH]1	-26%	-9%	1%	u	1%	0
CCOc1ccc(Nc2nc(N)c3ccccc3n2)cc1	7.3µM*	21µM*	0%	u	18µM*	-91*
CCCNC(=O)c1ccc2c(c1)ncn2-c1ccccc1OC	3%	26%	13%	u	22%	20
CC(NC(=O)CCCN1C(=O)CCn2nc(-c3cn(C)c4ccccc34)cc21)c1ccccc1 (stereo not drawn)	u	x	-30%	23µM*	x	x
COc1cc(OC)c(NC(=O)CCNC(=O)Cn2cnc3ccccc3c2=O)cc1Cl	18µM*	1%	14%	u	-2%	-1
CC(=O)Nc1ccc(NC(=S)NC(NC(=O)c2ccc(C)cc2)C(Cl)(Cl)Cl)cc1 (stereo not drawn)	x	x	32µM*	x	x	x
O=C(NCC(=O)N1CCN(S(=O)(=O)c2c(Cl)cccc2Cl)CC1)NCc1ccccc1	x	x	42%	x	x	x
CCn1cc(CN2CCC(C(=O)Nc3cccc(-c4cccc(F)c4)c3)CC2)cn1	-24%	-2%	0%	u	-9%	-9
O=c1c2ccccc2nc(-c2ccc(Br)cc2)n1Cc1ccccc1	8.2µM*	-25%	-8%	23µM*	16%	17
COc1ccccc1C(=O)NNC(=S)NC(=O)c1sc2ccccc2c1Cl	15µM*	-26%	-16%	8.2µM*	u	6
NC(=O)[C@@H](Cc1ccccc1)NC(=O)[C@@]1(O)C[C@@H](O)[C@H](O)[C@@H](NC(=O)c2ccco2)C1	x	x	-12%[176 µM]	x	x	x
Cc1ccc(C)c(OCC(=O)NCc2cccs2)c1	x	x	8%	x	x	x
O=C(C[C@@H]1C[C@H]2O[C@H](CNCc3cnccc3C(F)(F)F)[C@@H](O)[C@H]2O1)N1CCOCC1	x	x	58%	x	x	x
C/C(=N\NC(=O)c1cc2ccccc2cc1O)c1ccccn1	1.2µM*	u	1%	1.3µM*	u	70
Cc1ccc(NC(=O)N2CCCCCCNC(=O)[C@@H]3CCCC[C@@H]32)cc1C	x	x	10%	x	x	x
CN1CC(COCc2ccccc2)Oc2ccccc2S1(=O)=O (stereo not drawn)	u	-2%	u	-23%	2%	20
COc1nc(N)nc2c1ncn2C1OC(CO)CC1O (stereo not drawn)	1µM*	3%	2%	1.5µM*	0%	0
SMILES	DT40 TDP1 CPT	HT1080NT lethal	ALOX12 inh	DT40 TDP1 no CPT	HT1080 IDH1KD tx	IL1B secr inh
C[C@@H]1CC=C[C@H]2[C@H]1C(=O)N(Cc1ccccc1)[C@H]2c1ccc(-c2ccc(F)cc2)cc1F	16µM*	-29%	-3%	13µM*	-22%	57
CC(=O)c1sc(NC(=O)CCS(=O)(=O)c2ccc(C)cc2)nc1C	9.2µM*	5%	2%	18µM*	8%	-107*
CCc1ccc(NC(=O)CSc2nccn2C2CCCC2)cc1	18µM*	x	-24%	u	x	x
Cc1ccc(C)c(-n2c(-c3ccncc3)n[nH]c2=S)c1	3%	14%	u	-2%	20%	17
Cc1ccc2nc(C(C)(C)C)c(Cc3ccccc3C(F)(F)F)n2c1	16µM*	u	u	15µM*	u	-9
Fc1cccc(CSc2nnc(-c3c[nH]c4ccccc34)n2C2CC2)c1F	x	x	-7%	x	x	x
CCN1C(=O)[C@H]2[C@@H](c3ccc(C)cc3)N[C@]3(CCCN(Cc4ccc(C(F)(F)F)cc4)C3=O)[C@H]2C1=O	13µM*	-6%	u	10µM*	-1%	17
CC(C)Cn1c2c(c(O)c(C(=O)Nc3nc4ccccc4s3)c1=O)CCCC2	u	15%	257%	u	12%	15
CC(C)c1ccc(Cc2cnc(NC(=O)C3=Cc4ccccc4OC3)s2)cc1	x	x	12%	x	x	x
CCOC(=O)c1ccc(NC(=O)Cn2nc(SC)c(S(=O)(=O)c3ccc(Cl)cc3)c2N)cc1	u	x	u	21µM*	x	x
Cc1ccc(NC(=O)CSc2ncc(-c3ccc(Cl)cc3)o2)cc1C	x	x	-2%	x	x	x
Cc1cccc(C#CC2=CC(=O)CC(C)(C)C2)c1	16µM*	16%	21%	10µM*	0%	x
CC1=NN(S(=O)(=O)c2ccc(Cl)cc2Cl)C(=O)c2ccccc2O1	16µM*	-18%	-7%	16µM*	-3%	6
COc1ccc(NC(=O)C(C)n2cccn2)cc1OC(F)F (stereo not drawn)	x	x	-29%	x	x	x
CCNC(=S)NN=C1c2ccccc2-c2ccccc21	3.7µM*	-15%	35µM*	3.7µM*	-3%	u
O=C(NC(=S)Nc1ccccc1)c1ccc(-c2ccccc2)cc1	u	9%	-26%	18µM*	7%	-7
CN1C(=CC=C2C=C(I)C(=O)C(I)=C2)C(C)(C)c2ccccc21	18µM*	-17%	x	16µM*	u	10
CC(=O)Nc1cc(-c2cccc(C(=O)NCCO)c2)cn2c(-c3ccc(F)cc3)cnc12	15µM*	u	-21%	21µM*	-26%	-21
